Most compounds without a hit are left out; they make up all but 0.48% or so of the library.
NCOA1 inh = inhibitors of human steroid receptor coactivator 1 (SRC1). Q15788. HEK293 GAL4-SRC1 luciferase reporter, luminescence. inhibition, % at 3.6 µM. 360,000 tested, 0.12% active;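 active = inhibition above the campaign mean plus 3 SD, with each screening campaign given its own cutoff, cut at about 60% in these data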;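 note: 0% = DMSO treated cells and 100% = gossypol at 36 µM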
LGR2 inh = inhibitors of bursicon-induced Drosophila LGR2 receptor cAMP signaling; inhibition, % at 9.99 µM; 380,000 tested, 0.35% active; HEK293 LGR2, CRE-luciferase, bursicon-stimulated, 4 h;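 active = drop in luminescence signal, shown as inhibition above about 50% in the replicate tests, limit read from the data, passing the limit was not always enough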;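 note: agonist challenge used bursicon conditioned medium at about half maximal strength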
NCOA2 inhibitor = human SRC2 (NCOA2) inhibition | AID 651957 | inhibition, % at 9 µM | Q15596 | HEK293 GAL4-SRC2 luciferase reporter, luminescence | 370,000 tested, 0.17% active;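 active = inhibition above the mean inhibition of all tested compounds plus 3 SD, set per campaign, cut at about 52% in these data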;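 note: 0% = DMSO treated cells and 100% = cells given Gossypol at 36 µM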
LRH-1 inv ag = NR5A2 inverse agonism in reporter assay | HEK293T StAR-luciferase reporter, LRH-1 transfected, 24 h | 360,000 tested, 0.13% active | inhibition, % at 3.6 µM;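 active = inhibition above the mean inhibition of all tested compounds plus 3 SD, cut at about 73% in these data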;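 note: 0% = DMSO wells and 100% = reporter-only cells lacking LRH-1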
SRC3 inh = inhibitors of human steroid receptor coactivator 3 (SRC3); inhibition, % at 3.6 µM; Q9Y6Q9; HEK293 GAL4-SRC3 luciferase reporter, luminescence; 360,000 tested, 0.17% active;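 active = inhibition above a per-campaign cutoff, the mean of all compounds plus 3 SD, cut at about 60% in these data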;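 note: 0% = DMSO-treated cells and 100% = gossypol-treated cells at 36 µM; higher means less SRC3-driven luciferase light from the GAL4 reporter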
The depositor's hits bear a star; . = no result given.

SMILES	NCOA1 inh	LGR2 inh	NCOA2 inhibitor	LRH-1 inv ag	SRC3 inh
COC(=O)[C@@H]1[C@@H](CO)[C@@H]2Cn3c(ccc(-c4ccccc4F)c3=O)[C@H]1N2CC1CCCC1	.	11	.	.	.
COc1cccc2c1cc([N+](=O)[O-])c1c(C(=O)O)cc3c(c12)OCO3	-18	67*	23	1	-2
CCOC(=O)[C@]12Cc3cc(Cl)ccc3[C@H]1N(C(C)C)C(=O)c1ccccc12	.	73*	-4	34	.
CCCN1[C@@H]2Cn3c(ccc(-c4ccc(F)cc4)c3=O)[C@H]1[C@@H](C(=O)OC)[C@@H]2CO	.	-10	.	.	.
CC(C)(C)c1cc(C=C(C#N)C#N)cc(C(C)(C)C)c1O	61	45	-3	76*	81*
Cc1ccc(OC(=O)N(C)C[C@H]2OCc3ccccc3-c3c(n(C)c4ccccc34)C(=O)N([C@@H](C)CO)C[C@H]2C)cc1	.	7	.	.	.
N#CC1c2ccccc2-n2nncc2CN1Cc1cc(Cl)cc(Cl)c1 (stereo not given)	83*	102*	86*	93*	91*
CC1OC(OC2C=C3CCC4C(CCC5(C)C(c6ccc(=O)oc6)CCC45O)C3(C)CC2)C(O)C(OC2OC(CO)C(O)C(O)C2O)C1O (stereo not given)	91*	85*	70*	97*	88*
CCC(=O)[C@@H](C)[C@@H](O)[C@H](C)C[C@@H](C)C1OC(=O)C[C@@]2(O)CC=C(C)C(O2)C(C)=CCCC[C@H](O[C@H]2C[C@@H](OC(N)=O)[C@H](O)[C@@H](C)O2)C=C[C@H](C)C[C@H]1C (stereo not given in full)	.	.	.	85*	.
CC1OC(OC2C(O)CC(OC3C(O)CC(OC4CCC5(C)C(CCC6C5CCC5(C)C(C7=CC(=O)OC7)C(O)CC65O)C4)OC3C)OC2C)CC(O)C1O (stereo not given)	35	87*	9	35	49
CC(=O)[C@H]1CCC2C3CC[C@H]4C[C@@H](O)CC[C@]4(C)C3CC[C@@]21C (stereo not given in full)	-6	-11	-15	4	-1
O=C(Cc1cccnc1)N1CCCCN2[C@H](CO)[C@H](c3ccc(C#CC4(O)CCCC4)cc3)[C@H]2C1	.	4	.	.	.
COC(=O)[C@@H]1[C@@H](CO)[C@@H]2Cn3c(ccc(-c4ccccc4F)c3=O)[C@H]1N2Cc1cccnc1	.	22	.	.	.
CCOC(=O)[C@]12Cc3cc(Cl)ccc3[C@H]1N(C1CCCCC1)C(=O)c1ccccc12	.	.	.	85*	.
O=C(O)[C@H]1[C@H](CO)[C@H]2Cn3c(ccc(C4=CCCCC4)c3=O)[C@@H]1N2C(=O)Cc1ccccn1	.	-13	.	.	.
CC(C)(C)n1cc(C(=O)c2ccc3ccccc3c2O)cn1	15	67*	4	-27	-9
CCN(CC)C(=O)c1ccc(NC(=O)Nc2ccccc2F)cc1	-24	75*	-25	-71	-18
c1ccc2c(c1)[nH]c1cnccc12	1	-4	0	-3	2
CN(C)CC#Cc1ccc([C@H]2[C@@H](CO)N3CCCCN(C(=O)Cc4ccccn4)C[C@H]23)cc1	.	-24	.	.	.
Cc1cccc(C)c1-n1nnnc1C(c1cc2ccccc2o1)N1CCC(n2c(=O)[nH]c3ccccc32)CC1 (stereo not given)	50	78*	0	-14	47
C[C@]12CC[C@H]3[C@@H](CC[C@]4(O)C[C@@H](O)CC[C@]34C=O)[C@@]1(O)CC[C@@H]2C1=CC(=O)OC1	71*	84*	53*	102*	82*
CCN(CC)C(=O)c1ccc(NC(=O)CCCSc2ccccc2)cc1	-15	0	-22	-7	13
COc1ccc(-c2ccc([C@@H]3[C@H]4CN(C(=O)Cc5ccncc5)CCCCN4[C@H]3CO)cc2)cc1	.	4	.	.	.
O=C1NC2C(O)C(O)C(O)C(O)C2c2cc3c(c(O)c21)OCO3 (stereo not given)	93*	103*	75*	98*	92*
COc1cccc2c1C(=O)c1c(O)c3c(c(O)c1C2=O)CC(O)(C(C)=NO)CC3OC1CC(N)C(O)C(C)O1 (stereo not given)	43	63*	-263	60	18
C=CCc1cc(OC)c2c(c1)OCO2	-9	12	-8	11	3
N#CC(C#N)=Cc1ccc(O)c(O)c1	5	26	-30	-11	5
CC(=O)OC1CC(OC2C(O)CC(OC3C(O)CC(OC4CCC5(C)C(CCC6C5CCC5(C)C(C7=CC(=O)OC7)C(O)CC65O)C4)OC3C)OC2C)OC(C)C1OC1OC(CO)C(O)C(O)C1O (stereo not given)	84*	87*	38	98*	82*
CN1C2CCC1/C(=C/c1ccccn1)C(=O)/C2=C\c1ccccn1	-51	102*	65*	3	50
CN(C)C(=O)Oc1ccc(OCc2nc3ccccc3[nH]2)cc1	-129	53*	-17	-98	-70

Screens: PubChem, several laboratories
